From PubChem BioAssay AID1159580 (chemical genetic matrix, 2015)
Screen size: about 5,500 compounds; about 2,000 (36%) were called active. Another 18% or so got no clear call; they are omitted. Rule as the data show it: active = normalized growth mostly below about 0.91 (no sharp cut-off); inconclusive = no clear call, values can overlap the other calls; inactive = mostly above about 0.92. Some of the results follow.

Assay: chemical genetic growth profiling, strain panel (AID 1159580);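 also: tested at 20 µM; growth read once vehicle control cultures reached saturation at 30 °C; 1 = growth at the plate median or of vehicle wells; lower values mean less growth of the strain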
Conditions: S. cerevisiae deletion strains, growth OD

Measured: normalized growth

CCOC(=O)C1C(=O)C=C(c2cccs2)CC1c1ccc(OC)c(OC)c1Cl (stereo unspecified)
active: locus YLR262C, strain YPT6, active compounds read low 0.796
inactive: locus YAL013W, strain DEP1, active compounds read low 0.988 | locus YBR229C, strain ROT2, active compounds read low 0.991 | locus YDL101C, strain DUN1, active compounds read low 0.995 | locus YDL134C, strain PPH21, active compounds read low 0.989 | locus YDR150W, strain NUM1, active compounds read low 0.968 | locus YEL061C, strain CIN8, active compounds read low 1.01 | locus YGR078C, strain PAC10, active compounds read low 0.979 | locus YHR030C, strain SLT2, active compounds read low 0.874 | locus YHR087W, strain rtc3, active compounds read low 0.998 | locus YJR043C, strain POL32, active compounds read low 0.983 | locus YJR075W, strain HOC1, active compounds read low 0.974 | locus YLR039C, strain RIC1, active compounds read low 0.863 | locus YLR058C, strain SHM2 (second series), active compounds read low 0.992 | locus YLR085C, strain ARP6, active compounds read low 1 | locus YML094W, strain GIM5, active compounds read low 1.03 | locus YMR219W, strain ESC1, active compounds read low 0.993 | locus YMR263W, strain SAP30, active compounds read low 1.01 | locus YNL153C, strain GIM3, active compounds read low 0.988 | locus YNL298W, strain CLA4 (second series), active compounds read low 0.976 | locus YNL322C, strain KRE1, active compounds read low 0.993 | locus YNR030W, strain Alg12, active compounds read low 0.968 | locus YOL006C, strain TOP1, active compounds read low 0.895 | locus YPL055C, strain LGE1, active compounds read low 1.04 | locus YPL241C, strain CIN2, active compounds read low 1.01 | locus YPR135W, strain CTF4, active compounds read low 0.843
